# Measured values taken from PubChem BioAssay AID463173 (ICCB-Longwood Screening Facility, Harvard Medical School, 2010).
# Screen size: about 52,000 compounds; about 4,300 (8.3%) were called active. The list comes from a sample in which actives are over-represented; it also holds similar structures and randomly drawn compounds. Values without a mark were called inactive. Cut-off read from the data, not from the text of the source: active = survival mostly below about 52% (no sharp cut-off); inactive = mostly above about 56%.
# Test system: DeltatarO mutant
# Experiment: S. aureus survival, RN4220 and DeltatarO strains – OD600, teichoic acid synthesis inhibitors, primary screen (AID 463173)
# Conditions: S. aureus RN4220 wild type/DeltatarO growth, OD600, 18 h, active compounds read low, screened at 18.75 µg/mL (by protocol)
row,Compound,survival
1,COc1ccccc1CNc1ncnc2c1c(-c1ccccc1)cn2-c1cccc(C)c1,80%
2,CN(C)CCNC(=O)Cn1c(=O)c2cccn2c2ccc(F)cc21,103%
3,Cn1nnnc1SCCCNCc1cccc(OCc2ccccc2)c1,85%
4,Cc1ccc(-c2nc(CCNC(=O)C(=O)Nc3ccc(C)c(C)c3)cs2)cc1,20% (active)
5,Cc1ccc(-n2ncc(C(=O)NC3CCCCC3)c2C2CCN(C(=O)OC(C)(C)C)CC2)cc1,116%
6,Cc1ccc(CNC(=O)C2CCCCN2S(=O)(=O)c2ccc(F)cc2)cc1 (stereo unspecified),84%
7,COc1ccc(CNC(=O)CCS(=O)(=O)c2cc(Br)cc3c2N(C(C)=O)C(C)C3)cc1 (stereo unspecified),92%
8,COc1ccc(-c2noc(-c3ccc(N4CCN(C)CC4)c([N+](=O)[O-])c3)n2)cc1OC,50%
9,COc1cc2nc(C3CCC3)n(NC(=O)c3ccco3)c(=O)c2cc1OC,82%
10,COc1ccccc1NC(=O)Cn1nnc(C(=O)NCc2ccc3c(c2)OCO3)c1N,103%
11,Cc1ccc(C)c(NC(=O)CCc2nc(-c3ccc(C(C)(C)C)cc3)no2)c1,69%
12,O=C(NCc1noc2ccccc12)N1CCN(c2ccccc2F)CC1,40%
13,O=C(c1ccc(F)cc1)N1CCC(c2nc3ccccc3s2)CC1,76%
14,O=C1CCN(C(=O)/C=C/c2ccccc2)c2ccccc21,88%
15,CCOC(=O)c1cnc2c(Cl)c(Cl)ccc2c1Nc1ccc(N(C)C)cc1,80%
16,CC1CCN(S(=O)(=O)c2ccc3c(c2)N(CC(=O)NCC(C)c2ccccc2)C(=O)CO3)CC1 (stereo unspecified),64%
17,CCN(CC)c1ccc(NC(=O)CN2CCN(c3ccccc3F)CC2)cc1,75%
18,Cc1ccc(CNS(=O)(=O)c2ccc3c(c2)CCN3S(C)(=O)=O)cc1,94%
19,Cc1cccc2sc(N(CCN(C)C)C(=O)c3ccc4c(c3)OCCO4)nc12,119%

row,Compound,survival
1,COCCOC(=O)c1c(-c2ccccc2)c(-c2ccccc2)nn(C)c1=O,65%
2,CCCC(=O)C1=C(c2ccc(C)cc2)N(C(=O)CCC)n2cnnc2S1,130%
3,CCCOc1ccc(C(=O)Nc2cc(-c3nc4ccccc4[nH]3)ccc2C)cc1,44% (active)
4,Cc1ccc(-c2[nH]c3ccccc3c2SCCNC(=O)c2ccc(S(=O)(=O)N(C)C)cc2)cc1,105%
5,COc1cc(NC(=O)Cn2c(=O)n(Cc3ccco3)c(=O)c3oc4ccccc4c32)cc(OC)c1,38% (active)
6,CCOc1ccccc1NC(=O)c1c(NC(=O)c2ccccc2C)sc2c1CCC(C)C2 (stereo unspecified),65%
7,COc1ccc(NC(=O)C2CCCN(C(=O)c3cnn(-c4ccc(F)cc4)c3-n3cccc3)C2)cc1 (stereo unspecified),47% (active)
8,CCc1cccc(C)c1NC(=O)COCc1cc(-c2ccc3c(c2)OCO3)on1,101%
9,O=C(COc1ccc2oc3c(c2c1)CCCC3)Nc1ccc(Br)cc1,89%
10,CC(=O)c1cccc(NC(=O)c2nc(-c3ccccc3)n(-c3cccc(Cl)c3)n2)c1,68%
11,CCOc1ccc(C(=O)NCCn2cc(SCC(=O)Nc3ccccc3)c3ccccc32)cc1,71%
12,COc1cc(NC(=O)CCc2nc3cccnc3n2Cc2cccs2)cc(OC)c1OC,78%
13,CCN(Cc1ccccc1)C(=O)Cn1c(=O)n(-c2ccc(Cl)cc2)c(=O)c2c(C)c(C)sc21,76%
14,CC(=O)c1ccc(NC(=O)CSc2nc(C3CCCC3)nc3c2c(=O)n(C)c(=O)n3C)cc1,78%
15,Cc1cccc(C(=O)Nc2sc3c(c2C(=O)NCc2ccco2)CCCC3)c1,83%
16,Cc1ccc2c(=O)cc(C(=O)Nc3c(C)n(C)n(-c4ccccc4)c3=O)oc2c1,39% (active)
17,Cn1cc(C(=O)NCc2ccccc2)c(=O)c2cc(S(=O)(=O)N3CCCCCC3)ccc21,118%
18,Cc1ccc(Cl)cc1-n1c(CCC(=O)O)ccc1-c1cccs1,38% (active)
19,Cc1cc(Cl)ccc1OCCSc1nnc(-c2cccs2)o1,37% (active)

row,Compound,survival
1,CCCOc1ccc(CNC(=O)Cn2ncn3c(cc4sc(CC)cc43)c2=O)cc1,94%
2,COc1cc(OC)cc(C(=O)N2CCN(C(=O)COc3ccc(C)cc3)CC2)c1,57%
3,COc1ccc(Cl)cc1N(C)C(=O)Cc1noc2ccc(C)cc12,50%
4,COc1ccc(OC)c(NS(=O)(=O)c2ccc(Br)s2)c1,37% (active)
5,CCOc1ccc(NC(=O)CN2CCSc3ccc(S(=O)(=O)N4CCCC4)cc32)cc1,76%
6,C=CCNC(=O)CN1CCC(n2c(C)nc3cc(C(F)(F)F)ccc32)CC1,95%
7,CCOC(=O)c1ccc(N2CCN(c3ccc(F)cc3)CC2)c(NC(=O)Nc2cccc(OC)c2)c1,70%
8,Cc1ccc(NC(=O)Cn2c(=O)n(CCc3ccccc3)c(=O)c3c4c(sc32)CCCC4)c(C)c1,92%
9,CCCNC(=O)c1cc(-c2ccccc2)on1,95%
10,Cc1nn(-c2ccccc2)c(-n2cccc2)c1C(=O)NCCCN1CCN(c2ccccc2F)CC1,63%
11,COC(=O)c1ccccc1NC(=O)c1cn2c3c(ccc(Cl)c3c1=O)OC(C)C2 (stereo unspecified),84%
12,COc1ccc(CNC(=O)c2ccc3c(c2)CCN3S(=O)(=O)c2ccc(Cl)cc2)cc1,62%
13,CSc1nnc(NC(=O)c2cc(=O)c3cc(C)c(C)cc3o2)s1,52%
14,Cc1cccc(C2C=C(c3ccc(C)c(C)c3)Nc3nnnn32)c1 (stereo unspecified),6% (active)
15,Cc1cc(C)cc(NC(=O)CSc2nncn3c2cc2occc23)c1,46% (active)
16,CC(C)(C)c1ccc(C(=O)NCC(c2cccs2)S(=O)(=O)c2ccc(F)cc2)cc1 (stereo unspecified),90%
17,CCOc1cc(CNC(=O)C2CCN(c3nc4ccccc4[nH]3)CC2)cc(OCC)c1OCC,20% (active)
18,Cc1ccc(CN(C(=O)COc2ccc(Cl)c(C)c2)c2ccccn2)o1,52%
